# Target: KCNN3
# Test: pooled miR-30 sensor sort-seq; sequence = guide strand
# Settings: shRNA
# Also: reference of the scale not given here.
row,Sequence,sensor-assay potency score (higher = more potent)
1,TTGTCGATCACGAAGAGCTGGA,0.137
2,TTGAAGTTGATCTTGTTGAGGG,0.397
3,ATACATGACATTCTGCATCTTG,0.37
4,AAAGTTACTAGTTACGTCCTGC,0.827
5,TACATGACATTCTGCATCTTGG,-0.595
6,TTCTTTAGCAGCTTTGTGTGTT,0.0976
7,TAGATTAACCATGTTTCCCGAA,-0.326
8,TTTGGCATGGTCAATCTTCTTT,-0.404
9,TTCTCCAGGTCTTCGCTCCGGT,-0.356
10,TAGGTCATGGCTATCCGCCAGT,-0.594
11,TAAGTCATACATGACATTCTGC,0.0328
12,TTGGTCACTCAGCTTCCTCTGT,-0.263

# From the OligoGym collection
